Laboratory results from ChEMBL document CHEMBL1961873, “Compounds: GSK PKIS; Assays: Nanosyn kinase panel” (2012).

These compounds were tested against T1, MAP kinase-activated protein kinase 5 (Homo sapiens) (UniProt Q8IW41). Settings: at 0.1 µM.
T1 sequence (whole entry): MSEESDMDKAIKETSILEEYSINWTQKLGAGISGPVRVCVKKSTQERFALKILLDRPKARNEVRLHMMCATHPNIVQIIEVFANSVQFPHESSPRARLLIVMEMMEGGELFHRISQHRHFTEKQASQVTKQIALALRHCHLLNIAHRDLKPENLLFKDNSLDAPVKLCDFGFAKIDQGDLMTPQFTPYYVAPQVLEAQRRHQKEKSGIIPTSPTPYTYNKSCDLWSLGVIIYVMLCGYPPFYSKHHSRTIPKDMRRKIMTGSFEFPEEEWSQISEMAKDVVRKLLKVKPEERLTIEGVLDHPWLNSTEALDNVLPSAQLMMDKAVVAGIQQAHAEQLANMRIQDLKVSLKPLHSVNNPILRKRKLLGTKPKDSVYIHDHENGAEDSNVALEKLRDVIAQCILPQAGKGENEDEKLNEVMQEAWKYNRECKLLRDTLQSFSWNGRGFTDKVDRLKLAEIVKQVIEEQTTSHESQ
Work on `COc1cc(C=NNc2ncnc3c2cnn3Cc2ccccc2)ccc1O` yielded an inhibition of -1.78%. Work on `CCn1c(-c2nonc2N)nc2c(C#CCN)ncc(OCCCN)c21` yielded an inhibition of -1.32%. Work on `CCn1c(-c2nonc2N)nc2c(C#CC(C)(C)O)nc(O[C@@H](CN)c3ccccc3)cc21` yielded an inhibition of -0.85%. `NS(=O)(=O)c1ccc(N/C=C2\C(=O)Nc3ccc4ncsc4c32)cc1` gave an inhibition of 2.27%. Compound `NC(=O)c1sc(-n2cnc3cc(C(F)(F)F)ccc32)cc1OCc1ccccc1Br` has an inhibition of 0.86%. Work on `Cc1cc(-c2ccco2)cc(C)c1/C=C/c1cncc(-c2nn[nH]n2)c1` yielded an inhibition of 0.41%. Compound `Nc1nonc1-c1nc2cnccc2n1C1CCCCC1` has an inhibition of -0.83%. For `COc1cccc(-n2ncc3c(N/N=C/c4ccncc4)ncnc32)c1`, the inhibition was 1.56%. `COc1cc2c(cc1Nc1nc(Nc3ccsc3C(N)=O)c3cc[nH]c3n1)N(C(=O)CN(C)C)CCC2` was tested, and the inhibition was 1.1%. Compound `CCn1c(-c2nonc2N)nc2c(C#CC(C)(C)O)ncc(OC[C@@H]3CCCN3)c21` has an inhibition of 0.11%. With `CCn1c(-c2nonc2N)nc2c(C#CC(C)(C)O)ncc(OCC3CCNCC3)c21` the inhibition was 1.57%. `COc1cccc(COc2cc(-n3cnc4ccccc43)sc2C(N)=O)c1` showed an inhibition of 0.16%. With `Fc1ccc(-c2ncn(C3CCNCC3)c2-c2ccnc(Oc3ccccc3)n2)cc1` the inhibition was 0.89%. With `NS(=O)(=O)c1ccc(-c2ccc3c(NC(=O)C4CC4)n[nH]c3c2)cc1` the inhibition was 0.51%.

Each compound was assayed against T1, MAP kinase-activated protein kinase 5 (Homo sapiens). Settings: at 1 µM.
For `COc1cc(C=NNc2ncnc3c2cnn3Cc2ccccc2)ccc1O`, the inhibition was -1.84%. `CCn1c(-c2nonc2N)nc2c(C#CCN)ncc(OCCCN)c21` gave an inhibition of 1.09%. Work on `CCn1c(-c2nonc2N)nc2c(C#CC(C)(C)O)nc(O[C@@H](CN)c3ccccc3)cc21` yielded an inhibition of -1.11%. In the case of `NS(=O)(=O)c1ccc(N/C=C2\C(=O)Nc3ccc4ncsc4c32)cc1`, the inhibition is reported as 7.16%. `NC(=O)c1sc(-n2cnc3cc(C(F)(F)F)ccc32)cc1OCc1ccccc1Br` showed an inhibition of 0.76%. In the case of `Cc1cc(-c2ccco2)cc(C)c1/C=C/c1cncc(-c2nn[nH]n2)c1`, the inhibition is reported as 0.28%. `Nc1nonc1-c1nc2cnccc2n1C1CCCCC1` was tested, and the inhibition was -1.13%. `COc1cccc(-n2ncc3c(N/N=C/c4ccncc4)ncnc32)c1` was tested, and the inhibition was 3.04%. Work on `COc1cc2c(cc1Nc1nc(Nc3ccsc3C(N)=O)c3cc[nH]c3n1)N(C(=O)CN(C)C)CCC2` yielded an inhibition of 1.23%. For `CCn1c(-c2nonc2N)nc2c(C#CC(C)(C)O)ncc(OC[C@@H]3CCCN3)c21`, the inhibition was 0.32%. `CCn1c(-c2nonc2N)nc2c(C#CC(C)(C)O)ncc(OCC3CCNCC3)c21` showed an inhibition of 2.94%. `COc1cccc(COc2cc(-n3cnc4ccccc43)sc2C(N)=O)c1` showed an inhibition of -0.81%. `Fc1ccc(-c2ncn(C3CCNCC3)c2-c2ccnc(Oc3ccccc3)n2)cc1` showed an inhibition of 1.1%. `NS(=O)(=O)c1ccc(-c2ccc3c(NC(=O)C4CC4)n[nH]c3c2)cc1` was tested, and the inhibition was 0.89%.
